Source: PubChem BioAssay AID2177 (The Scripps Research Institute Molecular Screening Center, 2009)
Out of some 320,000 compounds screened, about 1,200 (0.38%) were called active.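 How the source made its calls: active means inhibition above the screen-wide mean plus 3 SD, limit set per campaign (cut at about 26% in these data); inactive means the rest.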 The entries come from a sample that favours actives as a whole.

These compounds were tested against Acyl-protein thioesterase 2 (Homo sapiens) (UniProt O95372) (assay: inhibition of human lysophospholipase 2 – biochemical, fluorescence polarization, FP-Rh probe ABPP, counter-screen for PME1 inhibitor project, primary screen (AID 2177;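 further: 0% = LYPLA2 with DMSO and 100% = wells lacking LYPLA2 enzyme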)). Conditions: recombinant LYPLA2, FP-Rh probe fluorescence polarization; at 5.9 µM; stronger effect = higher value.
Chain of Acyl-protein thioesterase 2 (Homo sapiens) (O95372 whole entry, looked up): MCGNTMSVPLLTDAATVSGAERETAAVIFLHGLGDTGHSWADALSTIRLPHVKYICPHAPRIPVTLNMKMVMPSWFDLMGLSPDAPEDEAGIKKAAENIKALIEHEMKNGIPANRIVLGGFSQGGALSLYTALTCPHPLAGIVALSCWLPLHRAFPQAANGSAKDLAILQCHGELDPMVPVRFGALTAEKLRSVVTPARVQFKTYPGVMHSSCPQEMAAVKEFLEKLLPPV

SMILES	inhibition
CCC(CC)COC(=O)C1=C(C)NC(=O)NC1c1ccc([N+](=O)[O-])cc1 (stereo not given)	28.8% (active)
CCN(CC)C(=O)CSc1nnc(C2CCCCC2)o1	6.58% (inactive)
COc1cc(NS(=O)(=O)c2ccc3ccccc3c2)c2ncccc2c1	-11.9% (inactive)
CC(OC(=O)CCC(=O)c1ccccc1)C(=O)Nc1ccc(F)cc1 (stereo not given)	-5.12% (inactive)
Cc1ccccc1NC(=O)CSC1=NCCN1	0.07% (inactive)
CCN(C(=O)C1CCCN(c2nc(-c3ccc(OC)cc3)no2)C1)c1ccc(OC)cc1 (stereo not given)	1.52% (inactive)
O=C(CSc1nnc(-c2ccc([N+](=O)[O-])cc2)o1)Nc1ccccn1	0.49% (inactive)
CC(=O)C12CC(C)=C(C)CC1CC1C3CCC4=CC(=O)CCC4(C)C3CCC12C (stereo not given)	-4.85% (inactive)
CCN(CC)c1ccc(C(=O)Nn2c(C)nc3ccccc3c2=O)cc1	4.7% (inactive)
CCN(CC)CCNC(=O)c1sc2ncn(CC(=O)Nc3ccc(C)c(Cl)c3)c(=O)c2c1C	32.4% (active)
Cc1ccc(S(=O)(=O)N(CC(=O)NCc2ccco2)c2ccccc2C)cc1	-4.36% (inactive)
O=C(CNc1ccc(F)cc1F)NC(=O)NCc1ccco1	-3.47% (inactive)
CCC(C)CCN1CCN=C1N(C)C (stereo not given)	8.55% (inactive)
COc1ccc(NC(=O)CC2SC(N3CCCCC3)=NC2=O)cc1OC (stereo not given)	-2.51% (inactive)
O=C(Nc1ccc(N2CCN(C(=O)c3ccccc3)CC2)c(Cl)c1)c1ncn[nH]1	14.6% (inactive)
Nc1[nH][nH]c(=O)c1N=Nc1ccc2c(c1)OCO2	28.4% (active)
O=C(Nc1ccccc1Cl)/C(Cl)=C(\Cl)S(=O)c1ccccc1 (stereo not given)	-37.3% (inactive)
Cc1sc2ncnc(N3CCC(C(=O)Nc4ccc(F)cc4Cl)CC3)c2c1C	-1.19% (inactive)
CCCn1c(NC(=O)C23CC4CC(CC(O)(C4)C2)C3)nc2ccccc21	-2.06% (inactive)
COc1ccc(C(=O)OCC(=O)NC(=O)CCSc2ccccc2)cc1	28.6% (active)
CCCCC[C@H]1CN(C2CCCCC2)C(=O)[C@@H]1CC(=O)NCc1ccc(OC)cc1	-3.9% (inactive)
Cn1cc(CNC(=O)c2ccc(OC3CCN(Cc4ccccn4)CC3)cc2)cn1	11% (inactive)
COCCc1nn2c(=O)cc(COC(=O)c3cc(OC)c(OC)c(OC)c3)nc2s1	7.86% (inactive)
CC(C)OCCCNC(=O)CN1C(=O)/C(=C/c2ccccc2F)Oc2ccccc21	-0.43% (inactive)
N#CCc1ccc(OC(=O)c2cccnc2)cc1	-0.53% (inactive)
CCC(C)NC(=O)c1ccc(NC(=O)CC2SC(N3CCCCC3)=NC2=O)cc1 (stereo not given)	-2.2% (inactive)
CCC(=O)c1ccc(OCC(O)CN2CCN(c3cccc(C(F)(F)F)c3)CC2)cc1 (stereo not given)	64.8% (active)
COc1ccccc1N1CCC(N2CCN(CC(C)(C)C)C(CCO)C2)CC1 (stereo not given)	-1.78% (inactive)
CC(=O)N1c2ccc(S(=O)(=O)N3CCC(C(=O)NC4CCCC(C)C4C)CC3)cc2CC1C (stereo not given)	-4.4% (inactive)
CCC(=C/c1sc2ccc3ccccc3c2[n+]1C)/C=C1\Sc2ccc3ccccc3c2N1C	40.1% (active)
